Rows were chosen to be rich in hits. Some 8.9% of all compounds tested hit in one or more screens of this group.
ALDH1A1 block: inhibitors of human aldehyde dehydrogenase 1A1 | P00352 | Purified ALDH1A1, NADH fluorescence, propionaldehyde substrate | Potency, µM (highest dose often 75.3 µM), without a hit: at the top dose activity, negative = inhibition, hits mostly inhibitors | actives 7.3% (n = 220,000) | AID 1030; active = well fitted inhibition curve with a large enough effect, not every such curve was filed as active; inconclusive = small, poorly fitted or top-dose-only effect, or another doubt; inactive = no such curve, though single readings can be large or run the other way;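 also: potency is read from the fitted curve at half-maximal effect; plate controls were no enzyme wells and a reference inhibitor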
ALOX12 inhib: blocks human 12-lipoxygenase activity | P18054 | purified 12-hLO, xylenol orange hydroperoxide absorbance | Potency, µM (series often up to 57.1 µM), without a hit: at the highest dose activity change, negative = inhibition, most hits filed as inhibitors | actives 0.12% (n = 150,000) | AID 1452; also: potency is read from the fitted curve at half-maximal effect; nearly all actives have a fitted effect of over 55% in size
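Lipoxygenase turnover measured by absorbance at 573 and 405 nm after Fe-XO development. Human 12hLO 150 nM, arachidonate 40 uM, pH 7.0 Hepes buffer with detergent; 15 min compound preincubation, 30 min reaction.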
IMPase Li cell: cell-permeable IMPase inhibitors with lithium potentiation; CHO-M1 cells, IP1 TR-FRET (IP-One), carbachol + lithium; Potency, µM (series often up to 59.4 µM), inactives show at the top dose activity, negative = IMPase inhibition, most hits filed as inhibitors; actives 0.35% (n = 210,000); AID 1457;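 also: IP1 builds up when IMPase is blocked and the TR-FRET signal falls; potency is read from the fitted curve at half-maximal effect; plate controls were basal vehicle for no effect and high inhibitor control for full effect; nearly all actives have a fitted effect of over 50% in size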
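CHO cells stably expressing M1 receptor (2000/well) were cultured 16–30 h, then exposed to compounds with a small lithium addition for 30 min at 37C. IP1 was measured by TR-FRET competition; AC50 from Hill fits.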
HPGD block: HPGD (human) dehydrogenase inhibition; Potency, µM, for inactives: top-dose activity change, negative = inhibition, most hits filed as inhibitors; purified HPGD, NADH fluorescence kinetic, PGE2 substrate; P15428; AID 894; actives 4.3% (n = 150,000); active = well fitted inhibition curve with a large enough effect, not every such curve was filed as active; inconclusive = small, poorly fitted or top-dose-only effect, or another doubt; inactive = no such curve, though single readings can be large or run the other way; also: potency is read from the fitted curve at half-maximal effect
Target sequence (P15428 whole entry, looked up): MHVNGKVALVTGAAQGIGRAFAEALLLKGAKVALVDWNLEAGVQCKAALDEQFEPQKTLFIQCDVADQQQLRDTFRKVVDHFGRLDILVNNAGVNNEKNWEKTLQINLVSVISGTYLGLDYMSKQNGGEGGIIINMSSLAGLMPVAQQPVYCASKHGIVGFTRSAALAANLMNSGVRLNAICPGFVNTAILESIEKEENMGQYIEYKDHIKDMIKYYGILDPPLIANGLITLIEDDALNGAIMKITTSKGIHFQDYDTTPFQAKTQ
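NADH formation kinetics: reaction with 30 uM PGE2 and 1 mM NAD+ (final), 20 nM enzyme, Tris-HCl pH 8 with Tween 20, after 15 min compound preincubation at room temperature. Fluorescence change, last versus first of five reads.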
NPSR antag: neuropeptide S receptor (human) antagonism, cAMP | Q6W5P4 | CHO-NPSR cells, cAMP TR-FRET, antagonist mode | Potency, µM (series often up to 38.3 µM), without a hit: at the top dose activity change, negative = inhibition, hits mostly inhibitors | actives 1% (n = 220,000) | AID 1461; also: potency is read from the fitted curve at half-maximal effect; nearly all actives have a fitted effect of over 50% in size
IMPase cell inh: cell-permeable inhibitors of inositol monophosphatase (IMPase); P97697; CHO-M1 cells, IP1 accumulation, HTRF TR-FRET ratio; inhibition (IP1 accumulation), % at 46.1 µM; 120,000 tested, under 10 active; AID 901; active = well fitted curve in the direction sought with a large enough effect in the signal ratio, not every such curve was filed as active; inconclusive = small, poorly fitted or top-dose-only effect, or a change in a side signal; inactive = no such curve, though single readings can be large or run the other way; the % refers to the signal ratio;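 also: cells stimulated with carbachol in lithium chloride buffer; plate controls were DMSO basal wells for no effect and reference inhibitor wells for full effect; higher means more IMPase inhibition seen as more IP1 and lower FRET ratio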
Target sequence (P97697 whole entry, looked up): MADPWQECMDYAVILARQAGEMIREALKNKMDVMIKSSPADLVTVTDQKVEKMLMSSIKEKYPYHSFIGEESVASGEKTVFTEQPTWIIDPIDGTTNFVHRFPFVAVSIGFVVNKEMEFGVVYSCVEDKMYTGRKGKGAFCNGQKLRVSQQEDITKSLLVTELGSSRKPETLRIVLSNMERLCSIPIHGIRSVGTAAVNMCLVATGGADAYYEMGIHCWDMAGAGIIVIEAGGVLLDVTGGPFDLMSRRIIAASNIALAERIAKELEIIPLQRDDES
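Elevated IP1 in lysates lowers TR-FRET signal (665/620 ratio and 620 channel reported). Cells were CHO-M1, given carbachol (50 uM as added) plus 50mM LiCl, pH 7.4, 30 min, 37C; compounds titrated up to 46 uM; AC50 by Hill equation.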
Active calls of the source: *; u = inconclusive; x = not tested or not shown; [ ] = dose if it differs, or a comment. Unless noted, calls follow the shape of the dose curve; as a rule, active = well fitted curve in the direction sought with a large enough effect; inconclusive = small, poorly fitted or top-dose-only effect, or another doubt; inactive = no such curve, though single readings can be large; an effect the other way counts as inactive or inconclusive. Unless noted, % is scaled to controls: 0 for no effect and ±100 for the full control effect.

SMILES	ALDH1A1 block	ALOX12 inhib	IMPase Li cell	HPGD block	NPSR antag	IMPase cell inh
CCN1C(=O)/C(=C2/C(=O)N3c4c(cc(OC(C)=O)cc42)C(C)=CC3(C)C)SC1=S	u	-0.6%	-2.6%	-6.2%	-17.6%	x
CCOC(=O)C1=C(C)NC(=S)N(C(C)=O)C1c1ccc(Cl)cc1 (stereo unspecified)	8.91µM*	-18.8%	0.3%	-8.7%	u	x
CCc1cc2c(=O)c(-c3cnn(-c4ccccc4)c3)c(C)oc2cc1OCC(=O)Nc1cccc(C)c1	2.6%	-0.9%	u	-6.2%	u	x
COc1cc(/C=C(\C#N)C(N)=O)cc(CSc2nc3ccccc3s2)c1O	u	-8.2%	28.6%	39.8µM*	x	4.1
Cc1cc(NC(=O)c2cc(C(C)C)on2)nn1Cc1ccc(Cl)cc1	-4.4%	-13.1%	6.1%[38.3 µM]	-11.3%	u	10.2
O=c1[nH]c(CSc2ccccn2)nc2ccccc12	-9.9%	x	4.1%	x	7.9%	x
COc1ccc(N/C=C2/CCCCC2=O)cc1	11.2µM*	-11.7%	38.6%[38.3 µM]	25.1µM*	3.1%[46.1 µM]	8.2
Cc1nn(C(C)C)c(C)c1CN1CCCC(C(=O)c2cccc(OC(C)C)c2)C1 (stereo unspecified)	11.7%	x	22.0%	x	22.7%	x
O=C(Nc1cccc(C(F)(F)F)c1)Nc1ccc(N2CCCC2)c(S(=O)(=O)Nc2ccccc2Cl)c1	-7.4%	-5.6%	2.3%	-24.7%	10µM*	x
CC1CCCCN1CCNC(=O)C1CCN(S(=O)(=O)c2cccc3cccnc23)CC1 (stereo unspecified)	-2.2%	-2.3%	44.1%[38.3 µM]	-9.2%	-5.9%[46.1 µM]	-13.2
CN(C)c1ccc(C=Nc2ccccc2)cc1	0.891µM*	3.1%	-6.0%[38.3 µM]	-16.3%	2.7%[46.1 µM]	6.4
CCC(=O)c1ccc2c(c1)N(CCCN(C)C)c1ccccc1S2	4.3%	-1.7%	34.8%	-5.0%	u	19.5
COc1c([N+](=O)[O-])c(=O)n(-c2ccccc2)c2ccccc12	-0.8%	-2.0%	7.1%	-17.2%	47.1%	x
Cc1cccc(OCC(=O)Nc2cccc(C(=O)Nc3ccccc3C(=O)O)c2)c1	5.62µM*	1.1%	16.1%	u	-0.2%	x
COc1cc(/C=N/NC(=O)COc2ccc(Cl)cc2)ccc1OS(=O)(=O)c1ccc(C)cc1	u	-0.8%	20.0%[38.3 µM]	-16.2%	-17.4%[46.1 µM]	6.9
CC(C)CCNc1nc(N)c([N+](=O)[O-])c(NCC2CCCO2)n1 (stereo unspecified)	11.2µM*	-7.0%	7.2%	-18.6%	-0.4%	x
CCN(CC)c1ccc(C=C2C(=O)OC3(CCCC3)OC2=O)cc1	0.708µM*	-1.2%	0.6%	u	u	8.1
COc1cc(/C=C2\C(=O)N(c3ccc(NC(C)=O)cc3)N=C2c2ccccc2)ccc1O	u	x	4.0%	x	-43.5%	x
Cc1ccc(NC2=CC(=O)C(=O)c3ccccc32)cc1	u	-12.8%	52.0%	20µM*	-12.1%[46.1 µM]	u
CN(c1ccc(C(=O)Nc2cccnc2)cc1)S(C)(=O)=O	4.8%	4.4%	1.1%	-17.2%	-4.4%[46.1 µM]	-12.7
CC1CCc2c(C(=O)NCc3ccco3)csc2C1 (stereo unspecified)	x	x	x	x	-3.6%	x
O=C(c1ccco1)N1CCN(C(c2ccccc2)c2nnnn2Cc2cccs2)CC1 (stereo unspecified)	2.24µM*	-14.3%	30.4%[38.3 µM]	-3.8%	-22.9%[46.1 µM]	4.0
O=C(c1ccco1)N1CCN(C(c2ccccc2Cl)c2nnnn2Cc2ccco2)CC1 (stereo unspecified)	11.2µM*	-11.8%	34.3%[38.3 µM]	-5.9%	u	1.8
Cc1cc(NS(=O)(=O)c2ccccc2)cc(Cl)c1O	7.08µM*	-10.1%	2.1%[38.3 µM]	-26.0%	-23.1%[46.1 µM]	4.2
C(=C/c1ccccc1)/CN1CCN(C(c2ccccc2)c2ccccc2)CC1	-7.4%[20.9 µM]	-7.2%[25.6 µM]	22.1%	-12.6%	x	15.4[20.6 µM]
SMILES	ALDH1A1 block	ALOX12 inhib	IMPase Li cell	HPGD block	NPSR antag	IMPase cell inh
COc1cc(-c2cc(N3C(=O)Nc4ccccc4N3O)n[nH]2)cc(OC)c1OC	-4.9%	1.4%	1.5%	1.2%	30.6%	x
COc1ccc(CNn2c(-c3cccs3)nc3ccccc3c2=O)cc1OC	25.1µM*	x	8.7%	x	-13.8%	x
COc1ccc2nc(SCc3nc(N)nc(Nc4ccccc4)n3)[nH]c2c1	7.94µM*	-4.3%	17.9%[38.3 µM]	-19.2%	4.4%[46.1 µM]	23.2
COc1ccccc1-n1c(-c2ccccc2)c[nH]c1=S	2.51µM*	x	4.9%	x	-5.5%	x
Cn1cccc1CC(=O)N/N=C/c1ccco1	x	x	x	x	-6.1%	x
COc1ccc(Cl)cc1NC(=O)CN(C)CC(=O)Nc1ccccc1N1CCOCC1	-3.7%	x	2.0%	x	-17.8%	x
CCOc1ccc(C(C#N)N2CCOCC2)cc1OC (stereo unspecified)	10µM*	5.5%	1.4%[38.3 µM]	-13.4%	-14.1%[46.1 µM]	-0.7
